Compound activity from PubChem BioAssay.
ROMK mod: modulators of human ROMK potassium channel | AID 1918 | P48048 | B-score at 10 µM | Tet-inducible ROMK, thallium flux fluorescence; actives lie on both sides | 130,000 compounds, 2% hits;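 active = signal ratio slope over the read window, or its plate-corrected B-score, at least 3 SD from the plate mean, either direction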;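 note: B-score of the F/F0 ratio slope over 7 to 12 s after thallium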
Target sequence (P48048 whole entry, looked up): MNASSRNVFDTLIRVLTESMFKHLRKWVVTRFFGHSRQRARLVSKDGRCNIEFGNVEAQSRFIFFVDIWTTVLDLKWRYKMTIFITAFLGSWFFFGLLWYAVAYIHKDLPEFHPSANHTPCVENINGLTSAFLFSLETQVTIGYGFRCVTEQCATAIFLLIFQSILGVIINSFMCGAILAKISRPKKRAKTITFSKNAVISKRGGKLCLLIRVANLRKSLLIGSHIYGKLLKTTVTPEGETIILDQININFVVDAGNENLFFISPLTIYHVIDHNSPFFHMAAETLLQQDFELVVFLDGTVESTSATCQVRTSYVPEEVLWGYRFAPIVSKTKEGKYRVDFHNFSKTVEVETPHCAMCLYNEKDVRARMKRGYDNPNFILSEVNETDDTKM
WT yeast gro inh: growth inhibition of WT yeast, mitochondrial fusion screen | mitochondrial fusion phenotypic screen, WT strain | inhibition, % at 10 µM | 190,000 compounds, 2.1% hits | AID 1362; in the data active = inhibition above about 58%; tested in S. cerevisiae
Insulin prom inh: TRM-6 insulin promoter activity inhibition; TRM-6 cells (human fetal islet line), insulin promoter-eGFP reporter, imaging; reporter expression induced with tamoxifen; inhibition, % at 2 µM; 130,000 compounds, 0.9% hits; AID 1273;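 active = inhibition above the mean plus 3 SD, with well images judged a real hit on visual review, cut at about 60% in these data, passing the limit was not always enough; inconclusive = inhibition over the cutoff but images rejected on review; inactive = inhibition not above the cutoff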
Cl transport mod: modulators of human KCC2 chloride dependent transport | Q9H2X9 | KCC2 cells, thallium flux FluoZin-2 fluorescence | B-score of Tl+ flux slope (higher = more flux/activation; lower = inhibition) at 10 µM | 190,000 compounds, 2.2% hits;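 active = thallium flux slope and its plate-corrected score both differing from the plate sample mean at a set confidence after two filtering rounds, in either direction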;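 note: slope of fluorescence scaled to starting intensity during 10 to 20 s after thallium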
Insulin prom up: MIN6 insulin promoter up-regulation; MIN6 insulin promoter-GFP reporter, high-content imaging; active compounds read high; z-score at 5 µM; 190,000 compounds, 0.3% hits; AID 1625;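 active = z-score above 3 at 5 µM with at least 500 cells counted in the well; inconclusive = wells under 500 cells, flagged as cytotoxic or low count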
L major viab: Leishmania major promastigote growth inhibition. inhibition, % at 10 µM. 200,000 compounds, 9% hits. Leishmania major promastigotes, resazurin fluorescence viability. AID 1063; in the data active = inhibition above about 50%;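 note: promastigotes grown with compound for 44 hours at 28 °C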
Numbers stand for hits; 0 = inactive; ? = inconclusive; - = no result shown. This is a sample that favours compounds with a hit; in the whole collection about 12% have one here.

SMILES	ROMK mod	WT yeast gro inh	Insulin prom inh	Cl transport mod	Insulin prom up	L major viab
O=C(Cn1nnc(-c2ccc(CN3CCOCC3)cc2)n1)Nc1nc(-c2ccccc2)cs1	-	0	0	0	0	0
O=C(Nc1nc(-c2cccs2)c(-c2cccs2)s1)C1CCCC1	-	72	0	0	0	0
O=C(NC(=S)NCc1ccc(-c2nc3ccccc3s2)cc1)c1ccco1	-	0	-	6.4	0	0
CCC(C)n1c(-c2cccs2)nc2nc3ccccc3nc21 (stereo not drawn)	0	0	-	-	0	67
CCCN1CNC(=S)N(c2ccccc2OC)C1	-	0	0	0	0	0
c1ccc2c(c1)[nH]c1c(N3CCN(C4CCCCC4)CC3)ncnc12	0	0	-	-	-	78
COc1cc(S(=O)(=O)NCCCN2CCOCC2)ccc1Cl	0	0	0	-	0	93
CC(SCc1ccccc1)C(=O)N/N=C/c1ccc2c(c1)OCO2 (stereo not drawn)	-	0	0	0	0	75
CC1CCN(CCCNC(=O)c2ccc3c(=O)n(CCc4ccccc4)c(=O)[nH]c3c2)CC1	0	0	0	0	-	97
C[C@@H]1CC=C[C@H]2[C@H]1C(=O)N(Cc1ccccc1)[C@H]2c1ccc(-c2cc3ccccc3s2)cc1F	-	-	-	0	-	-
Cc1ccc(S(=O)(=O)N(C)c2cc(S(=O)(=O)N3CCC(C)CC3)c(C)cc2C)cc1	-	0	0	0	0	77.2
CCOc1ccc(/C=N/Nc2ccc(C(F)(F)F)cc2[N+](=O)[O-])cc1O	0	0	71	0	0	0
O=C(Nc1cccc(-c2nnc(-c3ccco3)o2)c1)C(c1ccccc1)c1ccccc1	0	0	0	0	0	100
Cc1ccc(-c2nn(-c3cc(N4CCNCC4)ccc3[N+](=O)[O-])c(=O)c3ccccc23)cc1	0	0	0	0	0	101
CNC(=S)NCC(O)c1ccc([N+](=O)[O-])cc1 (stereo not drawn)	0	0	0	0	0	0
CC1CCC2(CC1)NC(=O)N(CC(=O)NC(=O)NC1CCCC1)C2=O (stereo not drawn)	-	0	0	0	0	0
CC1(C(=O)NC(=S)N(CCC#N)Cc2cccnc2)CC1(Cl)Cl (stereo not drawn)	0	0	0	0	0	0
COc1ccc(CCC(C)Nc2ccc(F)cc2)cc1 (stereo not drawn)	0	0	0	0	-	0
O=C(CN1CCN(c2ccccn2)CC1)Nc1ccc(Oc2ccccc2)cc1	0	0	0	0	-	90.2
COc1ccc(C(=O)Nn2c(SCC(=O)c3ccc(Cl)cc3)nc3ccccc3c2=O)cc1	-	0	83	0	0	0
COC(=O)c1c(C)[nH]c(C)c1-c1ccccc1Cl	-	0	-	0	0	0
COCC(=O)Nc1cc(Cl)c(OC)cc1OC	0	0	-	0	0	0
CCN(CC)Cc1cc(NC2=NS(=O)(=O)c3ccccc32)ccc1OC(=O)c1ccccc1	0	0	0	0	0	98.5
CC1C/C(=C/c2ccco2)C(=O)/C(=C/c2ccco2)C1 (stereo not drawn)	0	0	0	0	0	0
S=C(Nc1ccc(Oc2ccccc2)cc1)N(CCCN1CCOCC1)Cc1ccccn1	0	0	-	0	0	0
SMILES	ROMK mod	WT yeast gro inh	Insulin prom inh	Cl transport mod	Insulin prom up	L major viab
CCCN(Cc1ccccc1)C(=S)Nc1cccc(C(F)(F)F)c1	-	0	0	0	0	91
O=C(CSc1nnc2scc(-c3ccc(Cl)cc3)n12)NCc1ccco1	0	0	0	0	-	0
Clc1cc(Br)ccc1OCCCn1ccnc1	0	0	0	0	0	97
CCCc1ccc(Oc2cc(N3CCOCC3)nc(-c3ccccc3)n2)cc1	-	-	0	0	-	0
Cn1cc(C=O)c2ccccc21	0	0	-	0	0	0
COc1ccc(-c2oc3ncn(CCN4CCOCC4)c(=N)c3c2-c2ccc(OC)cc2)cc1	-	0	0	0	0	55
Cc1ccccc1Nc1nc(N)c2ccccc2n1	0	0	-	0	-	96
COc1cc2c(C#N)c(N3CCCCC3)nc(N)c2c(N)n1	-	0	0	0	0	0
COc1ccc(NC2=C(C(C)=O)C(c3ccc(N(C)C)cc3)C(C(C)=O)C(C)(O)C2)cc1 (stereo not drawn)	0	0	0	0	0	0
COc1ccc(CCNC(=S)Nc2cc(C)ccc2C)cc1	0	63	0	-	0	0
c1ccc(-c2noc(CSc3nnc(Cc4cccs4)n3-c3ccccc3)n2)cc1	-	0	0	-	-	65.1
Cc1ccc(S(=O)(=O)N2CCOCC2)cc1NC(=O)CSc1cccc[n+]1[O-]	-	0	-	0	0	0
CCCCC(C(=O)NC(C)(C)C)N(Cc1ccco1)C(=O)c1snc(C(N)=O)c1N (stereo not drawn)	0	0	0	0	0	0
COCCNC(=O)Cn1nc(C(F)(F)F)c(Br)c1C	0	0	-	0	0	0
O=C(NC1CCCCC1)NC1CCN(S(=O)(=O)c2ccc3c(c2)OCCO3)CC1	-	0	-	-	0	0
Cc1cc(C)cc(CC(Cc2nc3ccccc3[nH]2)c2nc3ccccc3[nH]2)c1 (stereo not drawn)	-	0	0	-	0	91
C=C(C)Cn1c(SCC(=O)N/N=C/c2ccccc2)nc2ccccc2c1=O	-	0	0	0	0	0
COC(=O)[C@@H](NC(=O)Nc1ccc(OC)cc1)C(C)C	-	0	0	0	0	0
CCOC(=O)N1CCN(C(=O)Cn2ccc3ccccc3c2=O)CC1	-	0	-	0	0	0
OC(CNCCc1ccc(C(F)(F)F)cc1)COc1cccc2ccccc12 (stereo not drawn)	-	0	0	0	0	97
Fc1cccc2sc(Nc3nc4cc5c(cc4s3)OCO5)nc12	0	0	0	23	0	60
COc1cc(OC)cc(C(=O)Nc2cccc(N3CCCC3)c2)c1	0	0	0	0	0	72
CC(=O)Cc1cc(O)c2ccccc2c1OC(=O)c1ccccc1	0	0	0	0	0	0
COc1ccccc1N1CCN(C(c2cccs2)C(C)NC(=O)c2ccncc2)CC1 (stereo not drawn)	0	-	-	0	0	-
CC1(C)NC(=O)N(CCOCCOc2ccccc2-c2ccccc2)C1=O	-	0	0	0	0	0
CS(=O)(=O)N(CC(=O)N1CCN(Cc2ccc3c(c2)OCO3)CC1)Cc1ccc(Cl)cc1	0	0	0	0	0	98
CCN(CC)C(=O)c1sc(NC(=O)c2ccc(Br)o2)c(C(=O)OC)c1C	0	0	-	-	0	0
Cc1ccc(Cn2nnc3c(=O)n(CC(=O)c4ccccc4)cnc32)cc1	-	0	-	0	0	0
C=CCOc1c(Br)cc(CNn2nnnc2N)cc1OC	0	0	0	0	0	100.5
CNC(=S)N1CCN(c2ccc([N+](=O)[O-])cc2)CC1	-	67	0	0	0	0
